Only some compounds are listed: those with a hit (about 1.6% of all), similar ones and a draw of the others.
KCNQ2 enhance – enhances the rat KCNQ2 potassium channel; O88943; CHO-K1 KCNQ2, FluxOR thallium flux fluorescence; stronger effect = higher value; B-score at 10 µM; 310,000 compounds, 0.54% hits;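 active means fluorescence ratio B-score at least 3 SD of library B-scores, with initial fluorescence B-score within 3 of them, cut at about 5.3 in these data; same plate scores as AID 2156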;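 further: B-score of peak minus minimum over baseline fluorescence ratio after K+ and Tl+ stimulus; positive B-score means potentiation of KCNQ2 with more thallium influx and brighter signal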
Target sequence (O88943 whole entry, looked up): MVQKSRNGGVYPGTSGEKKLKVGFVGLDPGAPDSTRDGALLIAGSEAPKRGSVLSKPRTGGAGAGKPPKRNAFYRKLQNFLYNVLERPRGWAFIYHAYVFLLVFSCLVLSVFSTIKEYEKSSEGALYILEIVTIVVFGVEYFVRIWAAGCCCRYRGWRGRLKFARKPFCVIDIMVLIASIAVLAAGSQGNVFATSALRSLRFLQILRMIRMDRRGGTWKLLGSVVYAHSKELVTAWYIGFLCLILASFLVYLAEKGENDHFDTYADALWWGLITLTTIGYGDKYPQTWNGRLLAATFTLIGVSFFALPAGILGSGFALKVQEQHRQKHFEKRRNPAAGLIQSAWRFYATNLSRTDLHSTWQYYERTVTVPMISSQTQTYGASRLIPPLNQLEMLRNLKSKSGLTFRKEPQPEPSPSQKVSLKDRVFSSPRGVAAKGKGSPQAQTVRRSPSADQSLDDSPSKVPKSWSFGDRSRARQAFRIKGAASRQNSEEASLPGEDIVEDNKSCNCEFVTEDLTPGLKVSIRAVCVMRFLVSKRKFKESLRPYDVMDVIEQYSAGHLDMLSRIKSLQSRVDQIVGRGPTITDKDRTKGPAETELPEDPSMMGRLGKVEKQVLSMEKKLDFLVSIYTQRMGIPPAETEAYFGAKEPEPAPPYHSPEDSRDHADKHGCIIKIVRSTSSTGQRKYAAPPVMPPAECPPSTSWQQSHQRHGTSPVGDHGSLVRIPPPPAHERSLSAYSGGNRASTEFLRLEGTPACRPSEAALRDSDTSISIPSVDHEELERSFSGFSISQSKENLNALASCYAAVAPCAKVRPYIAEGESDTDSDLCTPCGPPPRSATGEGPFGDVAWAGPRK
KCNQ2 block – inhibitors of rat KCNQ2 potassium channel | O88943 | CHO-K1 KCNQ2, FluxOR thallium flux, 20 min; stronger effect = lower value | B-score at 10 µM | 310,000 compounds, 1.1% hits;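 active means fluorescence ratio B-score at most minus 3 library SDs, with starting brightness B-score within 2 library SDs, cut at about -5.5 in these data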
An asterisk follows results filed as active; i = inactive; / = no result shown.

SMILES	KCNQ2 enhance	KCNQ2 block
O=C(OCc1ccc(Cl)c(Cl)c1)c1ccccn1	0.22	i
CCOC(=O)C1CCN(c2c(C(=O)c3ccccc3)cnc3ccc(CC)cc23)CC1	-7.23	-7.23*
O=[N+]([O-])c1ccc(S(=O)(=O)N2CCSC2c2ccco2)cc1 (centres undefined)	/	i
COc1ccc(C(=O)C2CCCN(C(=O)c3cccc(Cl)c3F)C2)cc1OC (centres undefined)	/	i
CCN(CC)C(=O)Oc1ccc(Cl)c2cccnc12	/	i
O=C(/C=C/c1ccccc1)NC(=S)Nc1ncccn1	/	i
CCCCN(CC(O)COc1cccc(C)c1)CC(O)COc1cccc(C)c1 (centres undefined)	/	i
O=C(c1cc(-c2cccc(Cl)c2)nc2ccccc12)N1CCCC1	-8.08	-8.08*
COc1ccc(-c2nc3ccc(C)cn3c2NCc2ccc3c(c2)OCO3)cc1	0.61	i
Cc1cc(-c2ccccc2)nc(SCc2ccc(C(=O)O)cc2)n1	0.39	i
COc1cccc(C(=O)NCCS(=O)(=O)NCc2ccco2)c1	/	i
COC(=O)c1cn(NC(=O)Cc2ccc(OC)c(OC)c2)c(=O)c2ccccc12	/	i
COc1ccc(CCCNC(=O)C2CCC(=O)N(CCc3cccc(F)c3)C2)cc1 (centres undefined)	/	i
c1csc(-c2noc(COc3ccc4c(c3)CCCC4)n2)c1	-6.04	-6.04*
CC1CCN(S(=O)(=O)c2cccc(C(=O)Nc3nncs3)c2)CC1	0.08	i
CC1(C)CC2CC(C)(CN2C(=O)NC(=O)c2ccccc2)C1 (centres undefined)	/	i
Cc1ccccc1-c1nc2ccccc2c(=O)n1/N=C/c1ccc([N+](=O)[O-])cc1	/	i
CCC1(c2ccccc2)NC(=O)N(CC(=O)Nc2ccccc2C(=O)NC2CC2)C1=O (centres undefined)	/	i
O=C(NCCCc1nc2ccccc2[nH]1)c1ccc(F)cc1	7.3*	i
CC(C)(C)C1CCC(=NNc2nc3ccccc3[nH]2)CC1 (centres undefined)	-5.76	-5.76*
Cc1cccc(CCNS(=O)(=O)c2ccc3c(c2)NC(=O)CS3)c1	/	i
CCOc1ccccc1NC(=O)CSc1ccc(-c2sc(C)nc2C)nn1	0.09	i
O=C(CSc1nnc(-c2ccccc2O)o1)N1CCCCC1	/	i
CCN(CC(=O)NC(=O)NC1CCCCC1)Cc1ccccc1	/	i
CCn1c(=O)c(C(=O)NC(C)c2ccccc2)c(O)c2ccccc21 (centres undefined)	/	i
SMILES	KCNQ2 enhance	KCNQ2 block
COc1ccc2cc([C@H](C)C(=O)N(C)Cc3ccccc3N3CCCC3)ccc2c1	/	i
CSc1nc(N)c2c(C)c(C)sc2n1	0.05	i
O=C(Nc1csc(Cc2c(Cl)cccc2Cl)n1)NN1CCOCC1	6.08*	i
CO/N=C/c1cc([N+](=O)[O-])ccc1Sc1ccc(C)cc1	-7.42	-7.42*
COc1cccc(NC(=O)N(C2CCCCC2)C(C)c2cccs2)c1 (centres undefined)	-5.66	-5.66*
COc1cccc(C(=O)Nc2cccc3ccccc23)c1OC	-6.19	-6.19*
Cc1ccc(S(=O)(=O)Oc2ccccc2/C=N/NC(=O)c2c(Cl)cnn2C)cc1	-6.05	-6.05*
CN(CCc1ccccc1)C(=O)c1cc(COc2cccc(C(F)(F)F)c2)on1	-5.54	-5.54*
COc1ccc(C(=O)C2CCCN(C(=O)/C=C/c3cnc[nH]3)C2)c(C)c1 (centres undefined)	/	i
C=CCn1c(SCC(=O)NCCO)nc2sc(C)c(C)c2c1=O	/	i
O=C(CN1CCCc2ccccc21)NCc1ccc2c(c1)OCO2	/	i
O=C(O)C1C2CCC(O2)C1C(=O)Nc1ccc(OC(F)F)cc1 (centres undefined)	0.02	i
Clc1cccc(CSc2nnc(-c3ccccn3)n2Cc2ccco2)c1	-6.69	-6.69*
CCc1ccc(NS(=O)(=O)c2ccc(C)c(C(=O)N3CCOCC3)c2)cc1	0.56	i
O=C(c1noc2c1CSc1ccccc1-2)N1CCN(c2ccc(Cl)cc2)CC1	-7.05	-7.05*
C/C(=N\NC(N)=S)c1ccccc1	/	i
COc1ccc(OC)c(N(C)S(=O)(=O)c2ccc3c(c2)N(C(C)=O)CCO3)c1	0.83	i
CC(Cl)C(=O)Nc1ncc(C(F)(F)F)cc1Cl (centres undefined)	0.2	i
Cc1ccc(C)c(NS(=O)(=O)c2cc(C(=O)Nc3ccccc3-c3ccccc3)ccc2Cl)c1	-7.09	-7.09*
CC(c1ccco1)N(C(=O)COc1ccc(Cl)cc1Cl)c1ccccn1 (centres undefined)	-10.9	-10.9*
CC(C)Cn1cc(C(=O)N2CCC(C)CC2)c2c3ccccc3n(C)c2c1=O	-7.02	-7.02*
COC(=O)c1sc(NC(=S)NC(=O)c2ccc(F)cc2)nc1C	2.32	i
COC(=O)CS(=O)(=O)c1ccsc1C(=O)Nc1ccc(F)cc1	1.53	i
O=C(O)Cn1nnc(COc2ccccc2)n1	/	i
COc1ccc(CC(=O)NNC(=O)COc2ccc(Br)cc2C)cc1OC	/	i
SMILES	KCNQ2 enhance	KCNQ2 block
COc1ccc(Cl)cc1NC(=O)CN(C1CCCCC1)S(C)(=O)=O	-5.86	-5.86*
COc1cccc(C(=O)Nc2nc(-c3ccccc3)c(-c3ccccc3)o2)c1	2.27	i
O=C(Nc1ccccc1N1CCCCC1)C1CCN(S(=O)(=O)c2cccc(C(F)(F)F)c2)CC1	-6.88	-6.88*
Cc1c(C(=O)N(CC(C)C)c2c(N)n(Cc3ccccc3)c(=O)[nH]c2=O)sc2nc3n(c(=O)c12)CCC3	/	i
CCOC(=O)CSc1nc2cc(S(=O)(=O)N3CCOCC3)ccc2n1CC	1.01	i
O=C(N/N=C/c1ccccn1)c1cc(-c2ccc(Cl)cc2)nc2ccccc12	9.58*	i
Cc1ccc(NC(=O)CCNC(=O)c2ccc(Br)cc2)nc1	0.37	i
O=C(NCc1nc2ccccc2[nH]1)c1ccccc1F	1.07	i
C[C@@H](CSc1ccccc1)CN1CC[C@H](C(C)(C)C)CCC1=O	-7.21	-7.21*
Cc1cc(C)n(-c2nc3ccccc3c(=O)n2OCC(=O)Nc2c(C)cccc2C)n1	-6.05	-6.05*
CC(C(=O)NCc1ccco1)n1ccc2cc(S(=O)(=O)N3CCCCC3)ccc21 (centres undefined)	/	i
Cc1cccc(/C=C/c2onc(C)c2S(=O)(=O)N2CCC(C(=O)N3CCCCCC3)CC2)c1	-5.99	-5.99*
CCC(CO)Nc1nc2ccc(Cl)cc2c2ccccc12 (centres undefined)	/	i
CNC(=S)Nc1ccc2nc(C)oc2c1	/	i
COc1ccc(-c2ccc(/C=N/NC(=O)Cc3nnc(N)s3)o2)cc1Cl	-7.42	-7.42*
O=C(O)c1cccc(Nc2ccncc2[N+](=O)[O-])c1	/	i
CC(=O)Nc1cccc(NC(=O)CCCC2CCCCC2)c1	1.89	i
CCC(C)NC(=O)c1ccc(C)c(NC(=O)C2=C(C)OCCS2)c1 (centres undefined)	/	i

Assay outcomes: PubChem BioAssay, Johns Hopkins Ion Channel Center
